# From ChEMBL document CHEMBL4513216, “Probing the Open Global Health Chemical Diversity Library for Multistage-Active Starting Points for Next-Generation Antimalarials” (ACS Infect Dis, 2020)
# In all, about 69,000 compounds went through this assay and about 8,600 (12%) showed an effect of 50% or more. For the sample, strong results were picked, then their nearest neighbours and some compounds at random.
# Test system: Plasmodium berghei
# Assay: Screen against P. berghei liver stage (PbLuc), transformed with Luciferase, at 10uM
# Assay type: functional, HepG2
# Details: tested at 10 uM
row,Structure (SMILES),INHIBITION
1,COc1ccccc1OCCNC(=O)CN1CCN(C)CC1C (stereo not given),16.657%
2,Cc1nc(C2CN(Cc3ccc(F)cc3Br)CCO2)no1 (stereo not given),11.8%
3,CC(SCCS(C)(=O)=O)c1nc(Cc2ccccc2)no1 (stereo not given),13.5%
4,CCc1nnc(CNC2CCCN(Cc3noc(C4CC4)n3)C2)o1 (stereo not given),-16%
5,Cc1cc(OCC(=O)NCc2ccc(F)cc2)nnc1C,-3.08%
6,Cn1cc(CN2CCc3ncnc(N4CCCC4)c3CC2)cn1,30.5%
7,CC(=O)NCC(=O)N1CC[C@H](OCC2CC2)[C@@H]1Cc1cccnc1,4.92%
8,COc1ccccc1OC1CN(c2ccncc2)C1,38.8%
9,Cc1nc2c(C#N)cnn2c(C)c1CCC(=O)N(C)C(C)C(C)C (stereo not given),62.8%
10,Cc1cc(C)c(CNCC(O)c2ccc(F)c(F)c2)c(C)c1 (stereo not given),-20.3%
11,Cc1ccccc1-n1ncc2c(=O)n(CCN3CCCCC3)cnc21,-51.1%
12,Cc1nc(O)c2nnn(C[C@H]3CCCN3C(=O)C3CCCC3)c2n1,30.4%
13,Cn1ccnc1C(=O)N1CCC2(CC1)CC(Oc1cccnc1)CO2 (stereo not given),32.4%
14,CCn1cc(S(=O)(=O)NC2(CN3CCOCC3)CCCCC2)c(C)n1,-10.5%
15,CCN(Cc1ccccn1)C1CCN(c2ccccc2)C1=O (stereo not given),-31.1%
16,COCCn1c(-c2cccc(OC)c2)cnc1NC(=O)NC1CCCC1,13.5%
17,O=C(c1ccc(F)cc1)N1CC[C@H]2[C@H]1CCN2CC1CCOCC1,64.9%
18,CC(C)(C)C(=O)CN1Cc2ccccc2NCCC1=O,10.9%
19,COCCC(C)NC(=O)N1CCSC(C)(C)C1 (stereo not given),48.3%
20,CCc1ccccc1OCCNCCc1c[nH]cn1,51.3%
21,OC1(Cn2ccc3ccncc32)CCN(Cc2ccccn2)CC1,37%
22,COCCC(=O)Nc1ccnn1-c1ccccc1,67.1%
23,O=C(Cc1ccsc1)N1C[C@H]2CCC[C@@]2(COCc2ccccn2)C1,63.8%
24,Cc1cc(CN(C)C(=O)NCC(C)N2CCc3ccccc32)no1 (stereo not given),15.6%

row,Structure (SMILES),INHIBITION
1,Cc1nnc(C(C)N2CCc3[nH]c4ccccc4c3C2)o1 (stereo not given),32%
2,Cn1cc(C2CCCN2C(=O)c2cnc(-c3cccs3)s2)cn1 (stereo not given),37.7%
3,CS(=O)(=O)Cc1ccc(Cl)cc1NCc1ccccc1F,38%
4,O=C1CCCN1Cc1nnc2n1CCCN(C(=O)c1ccc[nH]1)C2,53%
5,Cc1ccc(-c2cc(C(=O)NC(C)C(=O)N3CCCCC3)on2)cc1 (stereo not given),-40.3%
6,Cc1cc(=O)[nH]c(=O)n1COCCOCc1ccccc1,8.41%
7,Cc1cc(NC(=O)Cn2ncc(Br)c2C)no1,15.9%
8,Cc1nc(C)n(CC2CCCN(c3ccnc(-c4ccccc4)n3)C2)n1 (stereo not given),26.6%
9,CNc1ncc(CN(C)C(=O)c2cccc(CC3CCNCC3)c2)cn1,19.1%
10,COCCNc1ccccc1CNC(=O)NCc1nc(C)c(C)s1,72%
11,CC(C)CCc1n[nH]c(C(=O)O)c1Br,11.7%
12,CC(C)CC(=O)N1C[C@@H]2CCN(c3ncccn3)C[C@@H]2C1,44.1%
13,COCCCN1CCN(CC2CCCO2)CC1 (stereo not given),17.5%
14,CCn1cc(CN2CCCN(C(=O)C3(C#N)CCCCC3)CC2)cn1,45.2%
15,COC1CN(CCO)S(=O)(=O)c2ccccc21 (stereo not given),35.1%
16,Cc1cccc(-n2ncc(C(=O)N3CCn4c(C)nnc4C3)c2C)c1,60.6%
17,CCC[C@@H]1CN(c2ncnc3ccsc23)C[C@H]1NS(C)(=O)=O,-3.58%
18,CCc1nc2c(N3CCC4(CC3)CNC(=O)C4)ncnc2o1,9.91%
19,Cn1cc(CC(=O)N2CCC(Nc3cccnn3)CC2)c2ccccc21,66.8%
20,COCCN(CCOC)C(=O)c1c[nH]nc1-c1cccc(F)c1,-3.24%
21,CCOc1cc(CNCCCn2ccnc2)cc(Cl)c1OC,49.5%
22,O=C1CC(c2ccc(O)cc2)c2c(c(C(=O)O)cn2-c2ccccc2)N1 (stereo not given),25.2%
23,CC(C)CCn1cc(C(C(=O)O)N2CCC(N3CCSCC3)CC2)cn1 (stereo not given),3.06%
24,COCC(=O)Nc1cnc(N2CCOCC2)nc1,26.9%

row,Structure (SMILES),INHIBITION
1,CCc1nc2n(n1)CC(NCc1cnn(Cc3ccccc3)c1)CC2 (stereo not given),-2.19%
2,O=C(CCc1ccccc1)NCC1CCN(Cc2cccs2)CC1,51.9%
3,Cn1cc(C(=O)Nc2ccc3c(c2)CN(C(=O)C2CC2)CC3)nn1,-7.25%
4,O=C(c1ccc(C2CCCO2)s1)N1CCOCC1 (stereo not given),-48.4%
5,N#Cc1cccc(CN2CC[C@@H]3CN(c4ncccn4)CCO[C@@H]3C2)c1,56.4%
6,O=C(c1cc2cccc(F)c2[nH]1)N1C[C@@H](O)[C@H](N2CCOCC2)C1,-9.08%
7,CCS(=O)(=O)N1CCc2ccc(NC(=O)NC(C)(C)C)cc21,46.1%
8,CCC1COCCN1C(=O)NCc1nccn1CC(C)C (stereo not given),8.59%
9,CC(C)N1CCOC(CC(=O)N2CCCN(c3ccc(F)cc3)CC2)C1 (stereo not given),22.1%
10,COc1ccc(Oc2ncccc2C(F)(F)F)cc1CN1CCCC1,66.6%
11,CCOc1ccc(NC(=O)N2CCOC(C(N)=O)C2)cc1Cl (stereo not given),-16.9%
12,Cc1cc(C)n(C2CCCN(C(=O)Cc3cccc(F)c3)C2)n1 (stereo not given),19.4%
13,CCN(CC)C(=O)Cn1ccc2cc(NC(C)=O)ccc21,-37.31%
14,CCOCC1CN(S(=O)(=O)CC)Cc2cnn(CC3CC3)c21 (stereo not given),31.7%
15,O=c1[nH][nH]c2cn(-c3ccc(Br)cc3)c(=O)n12,46.4%
16,COc1nc2ccccc2cc1CN1CCCC(CNC(C)=O)C1 (stereo not given),21.85%
17,Cc1ccc(C(=O)NCCCNc2ccc(C(F)(F)F)cn2)cc1,51.85%
18,OCCN1CCN(Cc2cc3c(cc2Br)OCCO3)CC1,31.5%
19,COc1ccc(C)cc1CNCc1ccc(-n2nc(C)cc2C)nc1,18.6%
20,O=C(NC1CCC2(CCC(=O)N2CC2CC2)CC1)c1cnccn1 (stereo not given),-40.5%
21,Cc1nc(COC[C@H]2CCC[C@]23CN(CC2CC2)CCO3)cs1,54.4%
22,Cc1nc(NCC2CC2)nc2c1COCC21CCN(C(=O)C(C)(C)C)C1 (stereo not given),49.7%
